Test results reported in the supplement of paper PMC10849652.
Of roughly 8,800 targets only a part is listed; those with a hit were picked by preference. About 0.5% of all pairs of compound and target were hits. A number with no mark means an inactive call.

Legend:
Assay in all cases: log2 fold change, soluble protein after heating vs DMSO (PISA); higher = thermal stabilisation; K562 lysate, 10 uM; active = over 0.2 and 3.5 SD of the protein, either way, in both replicates (recomputed)
[1] = compound: C=CC(=O)N1CCC[C@@H](n2nc(-c3ccc(Oc4ccccc4)cc3)c3c(N)ncnc32)C1 [ibrutinib]
Method in brief: (§1)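 The values are log-two fold changes in thermal stability compared with solvent controls and come from duplicates. They were obtained by TMTpro 16plex LC-MS/MS, with channel sums equalised, on the supernatant after 21,000xg for 90 min. That supernatant came from crude K562 extract at 1 mg/mL protein treated with 10 μM compound for 30 min, heated for 3 min across 48°C-58°C, pooled and brought to 0.5% NP-40 at 4°C.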

[2] = compound: CC(=O)c1cnc2ccc(-c3cc(Cl)c(O)c(Cl)c3)nc2c1N[C@H]1CC[C@H](CN(C)C)CC1
Method in brief: as §1

[3] = compound: CC(C)(C)Cn1c(N)nc2ccc(-c3[nH]c(C(C)(C)C)nc3-c3ccc(F)cc3)nc21 [ralimetinib]
Method in brief: as §1

[4] = compound: CC(C)(O)CC(=O)NCCn1ccc2ncnc(Nc3ccc(Oc4cccc(C(F)(F)F)c4)c(Cl)c3)c21
Method in brief: as §1

[5] = compound: CC(C)C1=C2N=C(C=C(N2N=C1)NCC3=CC=CC=C3)NCCCCCCN
Method in brief: as §1

[6] = compound: CC1=C(C(CC(=O)N1)C2=CC=C(C=C2)C(F)(F)F)C(=O)NC3=C(C=C4C(=C3)C=NN4)F
Method in brief: as §1

[7] = compound: CC1=C(C2=C(C=C1)C(=O)C3=CC=CC=C3N2CCCN)C
Method in brief: as §1

[8] = compound: CC1=C(C=C(C=C1)NC(=O)C2=CC(=CC=C2)C(C)(C)C#N)NC3=CC4=C(C=C3)N=CN(C4=O)C
Method in brief: as §1

[9] = compound: CC1=C(C=C(C=C1)NC(=O)C2=CC(=CC=C2)N(C)C)NC(=O)C3=CC=C(C=C3)O
Method in brief: as §1

[10] = compound: CC1=CC=C(C=C1)SC2=C3C=C(SC3=CN=C2)C(=O)N
Method in brief: as §1

[11] = compound: CCCS(=O)(=O)Nc1ccc(F)c(C(=O)c2c[nH]c3ncc(-c4ccc(Cl)cc4)cc23)c1F [vemurafenib]
Method in brief: as §1

[12] = compound: CCCS(=O)(=O)Nc1ccc(F)c(C(=O)c2c[nH]c3ncc(Cl)cc23)c1F
Method in brief: as §1

[13] = compound: CCN(CCCOc1ccc2c(Nc3cc(CC(=O)Nc4cccc(F)c4)[nH]n3)ncnc2c1)CCOP(=O)(O)O [barasertib]
Method in brief: as §1

[14] = compound: CC[C@@H]1C(=O)N(C)c2cnc(Nc3ccc(C(=O)NC4CCN(C)CC4)cc3OC)nc2N1C1CCCC1
Method in brief: as §1

[15] = compound: CC[C@@H]1C(=O)N(C)c2cnc(Nc3ccc(C(=O)N[C@H]4CC[C@H](N5CCN(CC6CC6)CC5)CC4)cc3OC)nc2N1C(C)C [volasertib]
Method in brief: as §1

[16] = compound: CCn1c(C(=O)N(C2CC2)C2CC2)cc2c3c(ncn3C)c(Nc3cc(C)n(C)n3)nc21
Method in brief: as §1

[17] = compound: CCn1cc(-c2ccnc3[nH]c(-c4cccc(CN(C)C)c4)cc23)c(-c2ccc(NC(=O)N(C)C)cc2)n1
Method in brief: as §1

[18] = compound: CN1CCC(CNc2ccc3ncc(-c4cccc(OC(F)(F)F)c4)n3n2)CC1
Method in brief: as §1

[19] = compound: CN1CCN(CCOc2cc(OC3CCOCC3)c3c(Nc4c(Cl)ccc5c4OCO5)ncnc3c2)CC1 [saracatinib]
Method in brief: as §1

[20] = compound: CN1CCN(c2nc(C3=C(c4c[nH]c5ccccc45)C(=O)NC3=O)c3ccccc3n2)CC1 [sotrastaurin]
Method in brief: as §1

UniProt Q15633, sequence (Q15633 whole entry, looked up): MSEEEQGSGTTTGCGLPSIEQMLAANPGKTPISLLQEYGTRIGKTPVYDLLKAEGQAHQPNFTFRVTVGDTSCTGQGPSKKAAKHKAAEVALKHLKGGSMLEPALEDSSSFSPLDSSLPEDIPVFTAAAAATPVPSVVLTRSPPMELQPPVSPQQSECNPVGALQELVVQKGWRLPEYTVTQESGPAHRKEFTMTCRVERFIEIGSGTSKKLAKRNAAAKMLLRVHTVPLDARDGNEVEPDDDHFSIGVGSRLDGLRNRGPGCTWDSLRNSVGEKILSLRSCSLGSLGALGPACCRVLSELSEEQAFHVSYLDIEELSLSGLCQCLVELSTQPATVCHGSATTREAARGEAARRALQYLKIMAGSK
UniProt P31947, sequence (P31947 whole entry, looked up): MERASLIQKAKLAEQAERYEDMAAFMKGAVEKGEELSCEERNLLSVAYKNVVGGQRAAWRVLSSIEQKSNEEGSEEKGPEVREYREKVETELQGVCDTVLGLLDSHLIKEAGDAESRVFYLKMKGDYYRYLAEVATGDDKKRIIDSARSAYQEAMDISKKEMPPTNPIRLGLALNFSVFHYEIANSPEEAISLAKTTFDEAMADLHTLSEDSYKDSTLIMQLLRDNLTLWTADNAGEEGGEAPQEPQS
UniProt Q99963, sequence (Q99963 whole entry, looked up): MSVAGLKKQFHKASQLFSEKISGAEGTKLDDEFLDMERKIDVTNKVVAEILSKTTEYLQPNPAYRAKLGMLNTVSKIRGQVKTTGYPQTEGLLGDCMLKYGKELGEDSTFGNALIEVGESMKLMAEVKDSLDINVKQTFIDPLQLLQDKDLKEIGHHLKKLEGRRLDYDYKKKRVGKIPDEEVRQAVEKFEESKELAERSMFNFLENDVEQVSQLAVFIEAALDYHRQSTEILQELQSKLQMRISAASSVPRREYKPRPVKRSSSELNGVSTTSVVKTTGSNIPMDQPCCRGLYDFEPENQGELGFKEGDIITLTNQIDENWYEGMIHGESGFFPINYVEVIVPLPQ
UniProt Q9H4L7, sequence (Q9H4L7 whole entry, looked up): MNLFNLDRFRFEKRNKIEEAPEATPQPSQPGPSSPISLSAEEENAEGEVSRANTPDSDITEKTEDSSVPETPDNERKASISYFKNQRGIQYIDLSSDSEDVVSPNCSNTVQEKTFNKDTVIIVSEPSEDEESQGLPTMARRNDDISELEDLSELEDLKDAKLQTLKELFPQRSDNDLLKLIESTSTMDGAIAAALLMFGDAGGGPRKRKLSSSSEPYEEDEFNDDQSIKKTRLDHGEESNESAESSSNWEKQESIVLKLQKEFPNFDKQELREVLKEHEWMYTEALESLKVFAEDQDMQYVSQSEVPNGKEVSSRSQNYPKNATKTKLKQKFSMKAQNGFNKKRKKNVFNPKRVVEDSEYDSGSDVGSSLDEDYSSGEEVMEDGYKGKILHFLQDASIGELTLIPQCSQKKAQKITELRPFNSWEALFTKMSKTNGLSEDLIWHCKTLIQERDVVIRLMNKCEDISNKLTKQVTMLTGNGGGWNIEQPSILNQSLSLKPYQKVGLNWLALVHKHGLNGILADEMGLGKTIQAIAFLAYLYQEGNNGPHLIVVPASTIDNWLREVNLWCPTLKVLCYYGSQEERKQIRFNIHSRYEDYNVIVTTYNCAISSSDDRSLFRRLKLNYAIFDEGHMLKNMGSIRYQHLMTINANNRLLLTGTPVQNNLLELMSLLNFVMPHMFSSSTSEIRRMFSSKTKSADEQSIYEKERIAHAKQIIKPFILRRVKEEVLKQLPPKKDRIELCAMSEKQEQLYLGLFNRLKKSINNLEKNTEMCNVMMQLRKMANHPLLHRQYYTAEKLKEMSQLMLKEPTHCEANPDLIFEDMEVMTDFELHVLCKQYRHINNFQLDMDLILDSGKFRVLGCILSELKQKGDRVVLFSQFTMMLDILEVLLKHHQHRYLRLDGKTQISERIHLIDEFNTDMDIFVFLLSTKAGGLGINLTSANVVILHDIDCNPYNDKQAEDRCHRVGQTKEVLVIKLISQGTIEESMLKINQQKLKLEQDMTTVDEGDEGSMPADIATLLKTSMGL
UniProt Q6PML9, sequence (Q6PML9 whole entry, looked up): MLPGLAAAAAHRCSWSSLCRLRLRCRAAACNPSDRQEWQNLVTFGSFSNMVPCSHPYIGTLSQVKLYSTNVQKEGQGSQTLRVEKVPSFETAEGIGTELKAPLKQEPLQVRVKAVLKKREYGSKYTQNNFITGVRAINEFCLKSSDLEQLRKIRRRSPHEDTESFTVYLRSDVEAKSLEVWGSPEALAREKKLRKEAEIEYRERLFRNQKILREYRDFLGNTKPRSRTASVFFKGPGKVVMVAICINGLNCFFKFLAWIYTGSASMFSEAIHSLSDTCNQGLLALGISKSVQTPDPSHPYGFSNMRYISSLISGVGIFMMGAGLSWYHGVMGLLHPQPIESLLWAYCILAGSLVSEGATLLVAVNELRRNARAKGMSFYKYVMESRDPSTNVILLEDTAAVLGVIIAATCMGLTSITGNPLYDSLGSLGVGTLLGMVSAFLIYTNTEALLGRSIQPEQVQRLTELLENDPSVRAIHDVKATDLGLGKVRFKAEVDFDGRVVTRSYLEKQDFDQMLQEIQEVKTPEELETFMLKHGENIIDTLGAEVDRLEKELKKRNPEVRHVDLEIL
UniProt O95793, sequence (O95793 whole entry, looked up): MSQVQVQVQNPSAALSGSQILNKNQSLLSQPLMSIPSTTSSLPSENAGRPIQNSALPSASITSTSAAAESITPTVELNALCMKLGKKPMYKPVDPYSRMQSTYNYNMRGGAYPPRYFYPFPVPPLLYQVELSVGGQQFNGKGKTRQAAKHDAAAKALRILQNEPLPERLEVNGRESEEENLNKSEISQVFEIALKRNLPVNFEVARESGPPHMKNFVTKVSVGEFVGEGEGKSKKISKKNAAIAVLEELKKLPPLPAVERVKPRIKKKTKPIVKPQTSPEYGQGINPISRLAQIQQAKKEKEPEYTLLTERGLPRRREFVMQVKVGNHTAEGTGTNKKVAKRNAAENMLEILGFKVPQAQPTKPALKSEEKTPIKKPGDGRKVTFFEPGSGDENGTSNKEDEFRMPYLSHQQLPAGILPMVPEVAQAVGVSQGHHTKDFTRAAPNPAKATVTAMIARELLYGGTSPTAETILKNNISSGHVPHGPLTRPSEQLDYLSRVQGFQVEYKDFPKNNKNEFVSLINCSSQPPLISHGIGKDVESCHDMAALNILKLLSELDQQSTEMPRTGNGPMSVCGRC
UniProt Q9Y3B4, sequence (Q9Y3B4 whole entry, looked up): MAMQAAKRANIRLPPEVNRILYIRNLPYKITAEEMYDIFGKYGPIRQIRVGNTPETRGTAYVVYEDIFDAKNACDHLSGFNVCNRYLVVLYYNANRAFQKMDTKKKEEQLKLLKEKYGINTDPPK
UniProt Q9UJC5, sequence (Q9UJC5 whole entry, looked up): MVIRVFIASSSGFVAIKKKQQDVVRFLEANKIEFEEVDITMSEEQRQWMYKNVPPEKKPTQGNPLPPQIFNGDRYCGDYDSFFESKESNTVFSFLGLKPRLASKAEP
UniProt Q92844, sequence (Q92844 whole entry, looked up): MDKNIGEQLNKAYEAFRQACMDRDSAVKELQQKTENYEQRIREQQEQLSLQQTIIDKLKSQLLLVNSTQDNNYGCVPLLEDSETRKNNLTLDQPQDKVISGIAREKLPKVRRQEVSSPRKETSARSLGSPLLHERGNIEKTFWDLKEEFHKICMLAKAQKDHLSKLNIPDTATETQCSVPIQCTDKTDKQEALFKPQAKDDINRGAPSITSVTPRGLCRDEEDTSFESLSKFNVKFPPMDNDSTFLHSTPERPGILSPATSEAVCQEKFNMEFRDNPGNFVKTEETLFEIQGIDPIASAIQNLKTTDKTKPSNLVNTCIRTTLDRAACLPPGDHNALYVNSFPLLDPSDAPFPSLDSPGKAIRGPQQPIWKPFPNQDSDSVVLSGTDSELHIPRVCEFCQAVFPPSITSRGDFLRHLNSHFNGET
UniProt O95926, sequence (O95926 whole entry, looked up): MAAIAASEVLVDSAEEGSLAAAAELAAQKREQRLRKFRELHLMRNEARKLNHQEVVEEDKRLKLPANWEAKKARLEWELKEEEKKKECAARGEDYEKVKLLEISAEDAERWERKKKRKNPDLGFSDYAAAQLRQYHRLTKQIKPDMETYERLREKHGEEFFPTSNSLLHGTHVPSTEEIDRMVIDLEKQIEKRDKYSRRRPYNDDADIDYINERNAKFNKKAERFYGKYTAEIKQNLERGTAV
UniProt O43805, sequence (O43805 whole entry, looked up): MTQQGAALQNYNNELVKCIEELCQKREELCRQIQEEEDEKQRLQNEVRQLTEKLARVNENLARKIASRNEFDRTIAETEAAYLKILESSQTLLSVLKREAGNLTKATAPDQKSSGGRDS
UniProt Q14542, sequence (Q14542 whole entry, looked up): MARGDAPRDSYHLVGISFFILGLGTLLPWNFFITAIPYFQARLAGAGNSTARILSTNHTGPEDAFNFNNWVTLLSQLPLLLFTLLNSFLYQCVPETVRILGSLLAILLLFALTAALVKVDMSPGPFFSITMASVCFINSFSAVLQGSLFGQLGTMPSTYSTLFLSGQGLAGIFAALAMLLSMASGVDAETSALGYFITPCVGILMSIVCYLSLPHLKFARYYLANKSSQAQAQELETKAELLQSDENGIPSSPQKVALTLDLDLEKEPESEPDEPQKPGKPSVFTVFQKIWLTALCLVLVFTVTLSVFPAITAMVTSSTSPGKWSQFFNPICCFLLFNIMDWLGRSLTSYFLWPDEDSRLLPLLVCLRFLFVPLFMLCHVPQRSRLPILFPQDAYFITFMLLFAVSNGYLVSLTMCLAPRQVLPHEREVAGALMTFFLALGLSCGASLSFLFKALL

Row | Target | log2 fold change [1] | log2 fold change [2] | log2 fold change [3] | log2 fold change [4] | log2 fold change [5] | log2 fold change [6] | log2 fold change [7] | log2 fold change [8] | log2 fold change [9] | log2 fold change [10] | log2 fold change [11] | log2 fold change [12] | log2 fold change [13] | log2 fold change [14] | log2 fold change [15] | log2 fold change [16] | log2 fold change [17] | log2 fold change [18] | log2 fold change [19] | log2 fold change [20]
1 | SFN (UniProt P31947) | 0.015 | 0.01 | -0.002 | 0.035 | 0.016 | 0.045 | 0.031 | -0.036 | -0.004 | -0.021 | -0.038 | 0.003 | -0.025 | 0.006 | 0.029 | 0.023 | 0.521 (active) | -0.084 | -0.003 | -0.01
2 | STAU1 (UniProt O95793) | 0.043 | -0.021 | 0.03 | -0.011 | 0 | 0.017 | -0.022 | -0.037 | 0.018 | 0.022 | 0.027 | 0.003 | 0.01 | 0 | -0.013 | 0.069 | 0.25 | -0.103 | 0.004 | -0.039
3 | SYF2 (UniProt O95926) | 0.094 | 0.023 | -0.019 | 0.001 | -0.02 | -0.027 | -0.122 | 0.037 | 0.066 | -0.061 | -0.012 | -0.042 | -0.039 | 0.096 | 0.038 | -0.044 | -0.043 | 0.028 | 0.015 | -0.008
4 | SLC29A2 (UniProt Q14542) | 0.035 | 0.045 | 0.082 | -0.036 | 0.043 | -0.001 | -0.011 | 0.041 | 0.072 | 0.006 | 0.003 | 0.012 | 0.029 | 0.049 | -0.041 | -0.079 | -0.729 (active) | 0.206 | -0.004 | 0.013
5 | SH3GL3 isoform 3 (UniProt Q99963) | 0.042 | -0.104 | -0.014 | 0.004 | 0.001 | -0.017 | -0.045 | 0.027 | 0.042 | -0.102 | 0.08 | 0.012 | 0.063 | -0.032 | -0.049 | -0.051 | -0.761 (active) | 0.33 | -0.008 | 0.035
6 | SH3BGRL2 (UniProt Q9UJC5) | -0.014 | 0.027 | 0.006 | -0.014 | 0.035 | 0.03 | -0.004 | 0.036 | -0.072 | 0.053 | -0.013 | 0.021 | 0.022 | 0.076 | 0.006 | -0.007 | 0.387 (active) | -0.052 | 0.014 | 0.002
7 | SLC30A9 (UniProt Q6PML9) | 0.061 | 0.002 | -0.03 | 0.064 | 0.021 | -0.033 | 0.008 | 0.017 | -0.213 | -0.009 | -0.005 | 0.024 | 0.015 | 0.07 | 0.018 | 0.056 | -0.534 (active) | 0.079 | 0.034 | -0.056
8 | TANK (UniProt Q92844) | 0.042 | 0.086 | -0.049 | -0.003 | 0.044 | 0.061 | 0.018 | 0 | 0.054 | 0.002 | 0.023 | 0.004 | 0.007 | -0.026 | -0.02 | 0.004 | 0.18 | -0.054 | 0.01 | 0
9 | TARBP2 (UniProt Q15633) | -0.013 | 0 | -0.025 | -0.042 | 0.013 | 0.074 | -0.002 | 0.029 | 0.062 | -0.015 | -0.035 | 0.092 | 0.093 | -0.145 | -0.034 | -0.016 | -0.02 | -0.093 | 0.035 | -0.006
10 | SSB (UniProt E7ERC4) | 0.14 | -0.087 | -0.009 | -0.075 | -0.046 | 0.062 | 0.014 | 0.239 | 0.093 | -0.013 | 0.111 | 0 | -0.04 | -0.281 | 0.003 | -0.134 | 1.92 (active) | -0.377 | 0.013 | -0.012
11 | TARBP1 (UniProt Q13395) | -0.021 | 0.036 | 0.162 | 0.03 | -0.051 | -0.027 | -0.077 | 0.002 | 0.035 | -0.036 | 0.019 | -0.004 | 0.02 | 0.025 | -0.032 | -0.047 | -0.053 | -0.034 | -0.055 | 0.038
12 | SLC11A2 isoform 3 (UniProt P49281) | -0.032 | -0.018 | -0.038 | -0.093 | 0.017 | 0.242 | -0.001 | 0.094 | 0.001 | 0.003 | -0.009 | 0.043 | 0.019 | 0.073 | 0.026 | 0.036 | -0.082 | 0.074 | 0.028 | -0.012
13 | SSNA1 (UniProt O43805) | 0.187 | 0.017 | -0.049 | 0.012 | 0.003 | -0.012 | -0.026 | 0.013 | 0.02 | -0.024 | -0.067 | -0.022 | 0.134 | 0.075 | 0.027 | 0.016 | -0.005 | -0.002 | 0.013 | 0.004
14 | SF3B6 (UniProt Q9Y3B4) | 0.036 | 0.004 | -0.001 | -0.017 | -0.002 | 0.043 | 0.003 | 0.002 | 0.024 | -0.007 | -0.006 | -0.003 | -0.026 | 0.027 | 0.014 | -0.003 | 0.061 | -0.013 | 0.028 | 0.018
15 | SMARCAD1 isoform 2 (UniProt Q9H4L7) | 0.006 | -0.021 | 0.022 | -0.016 | 0.007 | 0.008 | 0.012 | 0.021 | 0.014 | -0.022 | 0.014 | 0.034 | 0.021 | -0.039 | -0.048 | 0.017 | -0.005 | -0.057 | 0.008 | 0.002
